Source: PubChem BioAssay
Active and inactive are the calls of the source.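 How the source made its calls: active means normalized viability below 100% at a tested concentration; inactive means the rest.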

Assay: ovarian cancer cell viability with rucaparib, profiling panel, oncology-focused library, rucaparib conditional (AID 1508598)
Settings: patient-derived ovarian cancer cells, CellTiter-Glo viability, 144 h, active compounds read low
[1] = at 5 µM, OCI-P5x cells, with rucaparib 20 µM, 100% = cells with rucaparib alone
[2] = at 5 µM, OCI-P5x cells, without rucaparib
[3] = at 0.000305 µM, OCI-C5x cells, with rucaparib 10 µM, 100% = cells with rucaparib alone
[4] = at 0.000305 µM, OCI-C5x cells, without rucaparib
[5] = at 0.000305 µM, OCI-P5x cells, with rucaparib 20 µM, 100% = cells with rucaparib alone
[6] = at 0.000305 µM, OCI-P5x cells, without rucaparib
[7] = at 0.00122 µM, OCI-C5x cells, with rucaparib 10 µM, 100% = cells with rucaparib alone
[8] = at 0.00122 µM, OCI-C5x cells, without rucaparib
[9] = at 0.00122 µM, OCI-P5x cells, with rucaparib 20 µM, 100% = cells with rucaparib alone
[10] = at 0.00122 µM, OCI-P5x cells, without rucaparib
[11] = at 0.00488 µM, OCI-C5x cells, with rucaparib 10 µM, 100% = cells with rucaparib alone
[12] = at 0.00488 µM, OCI-C5x cells, without rucaparib
[13] = at 0.00488 µM, OCI-P5x cells, with rucaparib 20 µM, 100% = cells with rucaparib alone
[14] = at 0.00488 µM, OCI-P5x cells, without rucaparib
[15] = at 0.0195 µM, OCI-C5x cells, with rucaparib 10 µM, 100% = cells with rucaparib alone
[16] = at 0.0195 µM, OCI-C5x cells, without rucaparib
[17] = at 0.0195 µM, OCI-P5x cells, with rucaparib 20 µM, 100% = cells with rucaparib alone
[18] = at 0.0195 µM, OCI-P5x cells, without rucaparib
[19] = at 0.0781 µM, OCI-C5x cells, with rucaparib 10 µM, 100% = cells with rucaparib alone
[20] = at 0.0781 µM, OCI-C5x cells, without rucaparib
[21] = at 0.0781 µM, OCI-P5x cells, with rucaparib 20 µM, 100% = cells with rucaparib alone
[22] = at 0.0781 µM, OCI-P5x cells, without rucaparib
[23] = at 0.313 µM, OCI-C5x cells, with rucaparib 10 µM, 100% = cells with rucaparib alone
[24] = at 0.313 µM, OCI-C5x cells, without rucaparib
[25] = at 0.313 µM, OCI-P5x cells, with rucaparib 20 µM, 100% = cells with rucaparib alone
[26] = at 0.313 µM, OCI-P5x cells, without rucaparib
[27] = at 1.25 µM, OCI-C5x cells, with rucaparib 10 µM, 100% = cells with rucaparib alone
[28] = at 1.25 µM, OCI-C5x cells, without rucaparib
[29] = at 1.25 µM, OCI-P5x cells, with rucaparib 20 µM, 100% = cells with rucaparib alone
[30] = at 1.25 µM, OCI-P5x cells, without rucaparib
[31] = at 5 µM, OCI-C5x cells, with rucaparib 10 µM, 100% = cells with rucaparib alone
[32] = at 5 µM, OCI-C5x cells, without rucaparib

Structure (SMILES): COc1ccc(C2=N[C@@H](c3ccc(Cl)cc3)[C@H](c3ccc(Cl)cc3)N2C(=O)N2CCNC(=O)C2)c(OC(C)C)c1
- viability [1]: 89.7% (active)
- viability [2]: 91.3% (active)

Structure (SMILES): CC1(C)O[C@@H]2C[C@H]3[C@@H]4CCC5=CC(=O)C=C[C@]5(C)[C@]4(F)[C@H](O)C[C@]3(C)[C@@]2(C(=O)CO)O1
- viability [3]: 108% (inactive)
- viability [4]: 124% (inactive)
- viability [5]: 97.2% (active)
- viability [6]: 122% (inactive)
- viability [7]: 116% (inactive)
- viability [8]: 123% (inactive)
- viability [9]: 101% (inactive)
- viability [10]: 116% (inactive)
- viability [11]: 106% (inactive)
- viability [12]: 117% (inactive)
- viability [13]: 96.8% (active)
- viability [14]: 110% (inactive)
- viability [15]: 105% (inactive)
- viability [16]: 122% (inactive)
- viability [17]: 92.8% (active)
- viability [18]: 107% (inactive)
- viability [19]: 108% (inactive)
- viability [20]: 120% (inactive)
- viability [21]: 92.1% (active)
- viability [22]: 110% (inactive)
- viability [23]: 105% (inactive)
- viability [24]: 114% (inactive)
- viability [25]: 90.6% (active)
- viability [26]: 106% (inactive)
- viability [27]: 109% (inactive)
- viability [28]: 108% (inactive)
- viability [29]: 84% (active)
- viability [30]: 97.8% (active)
- viability [31]: 109% (inactive)
- viability [32]: 99.9% (active)
- viability [1]: 78.5% (active)
- viability [2]: 90.4% (active)

Structure (SMILES): COC1=C2C[C@H](C)C[C@@H](OC)[C@H](O)[C@H](C)/C=C(\C)[C@H](OC(N)=O)[C@@H](OC)/C=C/C=C(\C)C(=O)NC(=CC1=O)C2=O
- viability [3]: 97.2% (active)
- viability [4]: 99.7% (active)
- viability [5]: 108% (inactive)
- viability [6]: 102% (inactive)
- viability [7]: 107% (inactive)
- viability [8]: 106% (inactive)
- viability [9]: 93.1% (active)
- viability [10]: 103% (inactive)
- viability [11]: 114% (inactive)
- viability [12]: 109% (inactive)
- viability [13]: 14.8% (active)
- viability [14]: 14.2% (active)
- viability [15]: 29.6% (active)
- viability [16]: 12.1% (active)
- viability [17]: 5.75% (active)
- viability [18]: 4.97% (active)
- viability [19]: 16.4% (active)
- viability [20]: 9.53% (active)
- viability [21]: 5.79% (active)
- viability [22]: 4.23% (active)
- viability [23]: 11.1% (active)
- viability [24]: 7.02% (active)
- viability [25]: 5.27% (active)
- viability [26]: 4.3% (active)
- viability [27]: 9.96% (active)
- viability [28]: 7.13% (active)
- viability [29]: 5.24% (active)
- viability [30]: 3.95% (active)
- viability [31]: 6.19% (active)
- viability [32]: 5.94% (active)
- viability [1]: 4.11% (active)
- viability [2]: 3.72% (active)

Structure (SMILES): O=C(O)c1cc(I)ccc1NC(=O)[C@H](Cc1ccccc1)NCc1ccccc1
- viability [3]: 126% (inactive)
- viability [4]: 116% (inactive)
- viability [5]: 98.3% (active)
- viability [6]: 102% (inactive)
- viability [7]: 129% (inactive)
- viability [8]: 111% (inactive)
- viability [9]: 107% (inactive)
- viability [10]: 99.9% (active)
- viability [11]: 133% (inactive)
- viability [12]: 118% (inactive)
- viability [13]: 98.6% (active)
- viability [14]: 97.1% (active)
- viability [15]: 119% (inactive)
- viability [16]: 116% (inactive)
- viability [17]: 95.6% (active)
- viability [18]: 99.8% (active)
- viability [19]: 124% (inactive)
- viability [20]: 116% (inactive)
- viability [21]: 97.8% (active)
- viability [22]: 92.4% (active)
- viability [23]: 134% (inactive)
- viability [24]: 111% (inactive)
- viability [25]: 95.5% (active)
- viability [26]: 85.4% (active)
- viability [27]: 132% (inactive)
- viability [28]: 115% (inactive)
- viability [29]: 80.7% (active)
- viability [30]: 77.5% (active)
- viability [31]: 126% (inactive)
- viability [32]: 112% (inactive)
- viability [1]: 73.4% (active)
- viability [2]: 81.4% (active)

Structure (SMILES): CC#C[C@@]1(O)CC[C@H]2[C@@H]3CCC4=CC(=O)CCC4=C3[C@H](c3ccc(N(C)C)cc3)C[C@@]21C
- viability [3]: 124% (inactive)
- viability [4]: 104% (inactive)
- viability [5]: 88.4% (active)
- viability [6]: 89.8% (active)
- viability [7]: 112% (inactive)
- viability [8]: 114% (inactive)
- viability [9]: 88.8% (active)
- viability [10]: 94.8% (active)
- viability [11]: 122% (inactive)
- viability [12]: 108% (inactive)
- viability [13]: 93.3% (active)
- viability [14]: 95% (active)
- viability [15]: 118% (inactive)
- viability [16]: 110% (inactive)
- viability [17]: 86.7% (active)
- viability [18]: 87.4% (active)
- viability [19]: 122% (inactive)
- viability [20]: 111% (inactive)
- viability [21]: 84.5% (active)
- viability [22]: 86.4% (active)
- viability [23]: 113% (inactive)
- viability [24]: 118% (inactive)
- viability [25]: 83.6% (active)
- viability [26]: 89.9% (active)
- viability [27]: 121% (inactive)
- viability [28]: 118% (inactive)
- viability [29]: 87.2% (active)
- viability [30]: 91% (active)
- viability [31]: 162% (inactive)
- viability [32]: 140% (inactive)
- viability [1]: 72.1% (active)
- viability [2]: 89.7% (active)

Structure (SMILES): CC[C@]1(O)C[C@@H]2CN(CCc3c([nH]c4ccccc34)[C@@](C(=O)OC)(c3cc4c(cc3OC)N(C=O)[C@H]3[C@@](O)(C(=O)OC)[C@H](OC(C)=O)[C@]5(CC)C=CCN6CC[C@@]43[C@@H]65)C2)C1
- viability [3]: 113% (inactive)
- viability [4]: 110% (inactive)
- viability [5]: 91.7% (active)
- viability [6]: 90.9% (active)
- viability [7]: 106% (inactive)
- viability [8]: 106% (inactive)
- viability [9]: 73.6% (active)
- viability [10]: 31.5% (active)
- viability [11]: 66.7% (active)
- viability [12]: 41.5% (active)
- viability [13]: 51% (active)
- viability [14]: 17.7% (active)
- viability [15]: 44.5% (active)
- viability [16]: 29% (active)
- viability [17]: 57.9% (active)
- viability [18]: 14.5% (active)
- viability [19]: 36.6% (active)
- viability [20]: 24% (active)
- viability [21]: 49.3% (active)
- viability [22]: 12.1% (active)
- viability [23]: 34% (active)
- viability [24]: 23.4% (active)
- viability [25]: 49.8% (active)
- viability [26]: 10.9% (active)
- viability [27]: 33.5% (active)
- viability [28]: 23.5% (active)
- viability [29]: 44.2% (active)
- viability [30]: 12.2% (active)
- viability [31]: 34.1% (active)
- viability [32]: 22.9% (active)
- viability [1]: 43% (active)
- viability [2]: 11.8% (active)

Structure (SMILES): CC(C)CC(CC(=O)NO)C(=O)N[C@@H](Cc1ccc2ccccc2c1)C(=O)N[C@@H](C)C(=O)NCCN (some centres undefined)
- viability [3]: 123% (inactive)
- viability [4]: 120% (inactive)
- viability [5]: 90.2% (active)
- viability [6]: 101% (inactive)
- viability [7]: 111% (inactive)
- viability [8]: 110% (inactive)
- viability [9]: 88.9% (active)
- viability [10]: 99.8% (active)
- viability [11]: 123% (inactive)
- viability [12]: 118% (inactive)
- viability [13]: 92% (active)
- viability [14]: 94.4% (active)
- viability [15]: 123% (inactive)
- viability [16]: 120% (inactive)
- viability [17]: 84.6% (active)
- viability [18]: 100% (active)
- viability [19]: 132% (inactive)
- viability [20]: 102% (inactive)
- viability [21]: 90% (active)
- viability [22]: 92.6% (active)
- viability [23]: 114% (inactive)
- viability [24]: 114% (inactive)
- viability [25]: 91.3% (active)
- viability [26]: 92.3% (active)
- viability [27]: 134% (inactive)
- viability [28]: 112% (inactive)
- viability [29]: 85.1% (active)
- viability [30]: 86% (active)
- viability [31]: 112% (inactive)
- viability [32]: 110% (inactive)
- viability [1]: 78.6% (active)
- viability [2]: 88.3% (active)
